Results as given in PubChem BioAssay (NCATS).
Several values for one entry are separate records, joined by “and”; a condition that tells them apart may be missing. Equal values may be shown once. Inconclusive results are not listed. Entries that show only a call come without a potency. Some structures have more than one record in an assay (separate samples or runs), and their calls can disagree. Activity calls are given as the source filed them. Calls follow the shape of the dose curve; as a rule, active = well fitted curve in the direction sought with a large enough effect; inconclusive = small, poorly fitted or top-dose-only effect, or another doubt; inactive = no such curve, though single readings can be large; an effect the other way counts as inactive or inconclusive.

Columns and labels:
[1] = target: Cytochrome P450 3A7 (Homo sapiens) (UniProt P24462); test: Cytochrome P450 family 3 subfamily A member 7 (CYP3A7) small molecule antagonists: luciferase biochemical qHTS assay (AID 1963596); also: nearly all actives have a fitted effect of over 40% in size
Procedure, shortened: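 Recombinant CYP3A7 P450-Glo luminescent assay: enzyme-proluciferin substrate mix preincubated with compound 10 min at room temperature, reaction started with NADPH regeneration system for 1 h. Luciferin detected by luminescence; ketoconazole as positive control.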

[2] = Viability qHTS for spleen associated tyrosine kinase inhibitor (SYKi) naive MV4-11 cells (AID 1963823); also: nearly all actives have a fitted effect of over 40% in size; also: potency is read from the fitted curve at half-maximal effect
Procedure, shortened: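 CellTiter-Glo luminescence, 10 min room-temperature incubation, gave viability. Cells: naive MV4-11 (500/well), treated 72 hr at 37 C, 5% CO2.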

[3] = Viability qHTS for spleen associated tyrosine kinase inhibitor (SYKi) drug resistant MV4-11 cells (AID 1963824); also: nearly all actives have a fitted effect of over 35% in size; also: potency is read from the fitted curve at half-maximal effect
Procedure, shortened: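 SYK inhibitor-resistant MV4-11 AML cells, 500 per well, added to predispensed compounds and incubated 72 hr at 37 C, 5% CO2. Viability measured by CellTiter-Glo luminescence after 10 min at room temperature.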

[4] = Cellular viability qHTS for adrenocortical cancer (ACC) cell line SW-13 (AID 1963989); conditions: SW-13 ACC cells viability, CellTiter-Glo, 48 h; activity (max response): stronger effect = lower value; also: nearly all actives have a fitted effect of over 65% in size; also: potency is read from the fitted curve at half-maximal effect;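 as to activity (max response): cells grown in serum-free medium with ITS supplement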
Procedure, shortened: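 Luminescent ATP read-out (CellTiter-Glo, 20 min at room temperature) measured metabolically competent SW-13 cells after 48 h compound treatment. Final concentrations spanned up to 46 uM; bortezomib served as positive control.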

[5] = Cellular viability qHTS for adrenocortical cancer (ACC) cell line NCI-H295R (AID 1963990); also: nearly all actives have a fitted effect of over 60% in size; also: potency is read from the fitted curve at half-maximal effect
Procedure, shortened: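 IC50 and maximal efficacy derive from four-parameter logistic modelling of titration curves, with reads scaled between DMSO-only wells (0%) and doxorubicin hydrochloride (100% inhibition). Compounds spanned up to 46 uM over 48 h.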

Cytochrome P450 3A7 (Homo sapiens), sequence (P24462 whole entry, looked up): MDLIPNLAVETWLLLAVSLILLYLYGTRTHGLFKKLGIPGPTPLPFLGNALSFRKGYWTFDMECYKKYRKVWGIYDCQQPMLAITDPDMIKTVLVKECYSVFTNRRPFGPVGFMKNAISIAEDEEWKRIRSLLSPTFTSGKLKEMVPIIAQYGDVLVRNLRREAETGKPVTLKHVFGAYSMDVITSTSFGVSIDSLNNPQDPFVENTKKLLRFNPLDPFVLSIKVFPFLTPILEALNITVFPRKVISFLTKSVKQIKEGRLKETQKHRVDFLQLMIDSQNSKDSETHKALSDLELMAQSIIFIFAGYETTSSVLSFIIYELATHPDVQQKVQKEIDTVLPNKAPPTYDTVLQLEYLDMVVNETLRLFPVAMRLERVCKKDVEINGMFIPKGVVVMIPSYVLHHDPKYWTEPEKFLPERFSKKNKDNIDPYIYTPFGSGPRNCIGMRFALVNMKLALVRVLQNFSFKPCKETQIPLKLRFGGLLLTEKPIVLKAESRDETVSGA

Row | SMILES | Potency [1] | Potency [2] | Potency [3] | Potency [4] | Potency [5] | activity (max response) [4]
1 | C[C@@]12C(=O)OC(=O)[C@]1(C)C1CCC2O1 | inactive | 2.66 µM (active) | 2.99 µM (active) | 7.31 µM (active) | 2.31 µM (active) | 
2 | COc1cc(C(=O)NCc2ccc(OCCN(C)C)cc2)cc(OC)c1OC | inactive | inactive | inactive |  | inactive | -6.7% (inactive)
3 | Cc1ccc(=O)n(-c2ccccc2)c1 | inactive | inactive | inactive |  | inactive | 13.5% (inactive)
4 | O=C(OCc1ccccc1)c1ccccc1 | inactive | inactive | inactive |  | inactive | -7.64% (inactive)
5 | O=Cc1ccccc1C=O | inactive | inactive | inactive |  | inactive | 0.792% (inactive)
6 | Cc1ccc2ccc(Cl)cc2n1 | inactive | inactive | inactive |  | inactive | 15.8% (inactive)
7 | O=C(Nc1ccc(-c2ccnc(Nc3ccc(N4CCOCC4)cc3)n2)cc1)C1CCCN1 (configuration not stated) | inactive | 1.66 µM (active) | 1.46 µM (active) and 2.35 µM (active) |  | inactive | -0.397% (inactive)
8 | CCCCS(=O)(=O)N[C@@H](Cc1ccc(OCCCCC2CCNCC2)cc1)C(=O)O | inactive | inactive | inactive |  | inactive | 11.9% (inactive)
9 | Nc1nc(=O)n([C@@H]2O[C@H](CO)[C@@H](O)[C@@H]2F)cc1I | inactive | inactive | inactive |  | inactive | 8.37% (inactive)
10 | O=C(O)[C@H](O)[C@@H](O)[C@H](O[C@@H]1O[C@H](CO)[C@H](O)[C@H](O)[C@H]1O)[C@H](O)CO | inactive | inactive | inactive |  | inactive | 9.39% (inactive)
11 | NC(=O)C1(N2CCCCC2)CCN(CCCC(=O)c2ccc(F)cc2)CC1 | inactive | inactive | inactive |  | inactive | 1.85% (inactive)
12 | Cn1c(=O)c2[nH]c(Br)nc2n(C)c1=O | inactive | inactive | inactive |  | inactive | -1.12% (inactive)
13 | O=C(O)CC(O)C(=O)O (configuration not stated) | inactive | inactive | inactive |  | inactive | 12.9% (inactive)
14 | Cc1nc2n(c(=O)c1CCN1CCC(c3noc4cc(F)ccc34)CC1)CCC[C@H]2O | inactive | inactive | inactive |  | inactive | 4.14% (inactive)
15 | CC1(C)CO[C@@H](CC(=O)O)CN1 | inactive | inactive | inactive |  | inactive | 8.37% (inactive)
16 | CCOC(=O)[C@H](CCc1ccccc1)N[C@@H](C)C(=O)N1C(=O)N(C)C[C@H]1C(=O)O | inactive | inactive | inactive |  | inactive | 5.98% (inactive)
17 | O=C(NCCCN1CCOCC1)c1ccc(Cl)cc1 | inactive | inactive | inactive |  | inactive | 
18 | CN1CCN(c2cc3c(nn2)Oc2ccccc2N3C)CC1 | inactive | inactive | inactive |  | inactive | 
19 | OC[C@@H](O)[C@@H](O)[C@H](O)[C@H](O)CO | inactive | inactive | inactive |  | inactive | 
20 | O=c1[nH]cnc2c1ncn2[C@@H]1O[C@H](CO)[C@@H](O)[C@H]1O | inactive | inactive | inactive |  | inactive | 
21 | CCn1c(=O)c(-c2ccn[nH]2)cc2c(C)nc(N)nc21 | inactive | 1.46 µM (active) | 2.91 µM (active) |  | 7.08 µM (active) | 
22 | CN(C)C(=O)Oc1cccc([N+](C)(C)C)c1 | inactive | inactive | inactive |  | inactive | 16.2% (inactive)
23 | CO[C@@]1(NC(=O)CSC[C@@H](N)C(=O)O)C(=O)N2C(C(=O)O)=C(CSc3nnnn3C)CS[C@@H]21 | inactive | inactive | inactive |  | inactive | 
24 | OC1C(O)C(O)C(O)C(O)C1O (configuration not stated) | inactive | inactive | inactive |  | inactive | -3.11% (inactive)
25 | CC[C@H]1CN2CCc3cc(OC)c(OC)cc3[C@@H]2C[C@@H]1C[C@H]1NCCc2cc(OC)c(OC)cc21 | inactive | 106 nM (active) and 83.3 nM (active) | 133 nM (active) and 93.4 nM (active) | 231 nM (active) and 447 nM (active) | 146 nM (active) and 282 nM (active) | 
26 | CCOc1ccc(NC(C)=O)cc1 | inactive | inactive | inactive |  | inactive | -8.62% (inactive)
27 | C=C1[C@H](CO)[C@@H](O)C[C@@H]1n1cnc2c(=O)[nH]c(N)nc21 | inactive | inactive and 16.4 µM (active) | inactive |  | inactive | 
28 | Cc1nc(-c2cn3c(n2)-c2ccc(-c4cnn(C(C)(C)C(N)=O)c4)cc2OCC3)n(C(C)C)n1 | inactive | 0.148 µM (active) | 2.59 µM (active) |  | 2.51 µM (active) | 
